# Assay outcomes from PubChem.
# TRHR agonist-1: agonists of human TRH receptor. P34981. activation, % at 2 µM. actives 0.18% (n = 360,000). TRHR cells, calcium flux fluo-8, FDSS agonist mode. AID 493084; also: 0% is about no effect
#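 TRHR-expressing cells, plated overnight in medium with 10% serum, were loaded with fluo-8 calcium dye at room temperature. After a 10 s baseline, library compound was pin-added and calcium release was recorded kinetically (ex 480/em 530) as agonist response.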
# D1 PAM: enhances dopamine response at the human D1 receptor | HEK293 TREx D1 cells, calcium flux, dopamine EC20 potentiation | potentiation, % at 10 µM | actives 0.036% (n = 360,000) | AID 504651; in the data active = potentiation above about 30%; also: 0% is about no effect
# Target sequence (P21728 whole entry, looked up): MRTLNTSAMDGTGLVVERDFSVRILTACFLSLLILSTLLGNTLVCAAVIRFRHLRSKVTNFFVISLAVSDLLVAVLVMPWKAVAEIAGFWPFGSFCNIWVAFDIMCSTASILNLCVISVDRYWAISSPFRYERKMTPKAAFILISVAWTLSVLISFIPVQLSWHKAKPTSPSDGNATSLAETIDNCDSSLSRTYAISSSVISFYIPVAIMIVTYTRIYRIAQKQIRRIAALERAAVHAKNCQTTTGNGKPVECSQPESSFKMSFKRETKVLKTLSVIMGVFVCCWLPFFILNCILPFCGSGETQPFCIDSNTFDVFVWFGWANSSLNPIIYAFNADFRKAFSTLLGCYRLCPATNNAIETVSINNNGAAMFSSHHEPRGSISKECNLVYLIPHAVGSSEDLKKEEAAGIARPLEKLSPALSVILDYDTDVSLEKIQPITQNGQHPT
# D1 ag: activates the human D1 dopamine receptor; HEK293 T-REx D1 cells, calcium flux, agonist mode; activation, % at 2 µM; P21728; actives 1% (n = 360,000); also: 0% is about no effect
#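 Agonism was scored from calcium flux recorded over 180 s (1 read/s) after pintool compound addition, following a 10-cycle baseline. Cells were inducible force-coupled HEK293 TREx D1, plated overnight at 30 C and loaded with no-wash calcium dye.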
# TRHR enhancer-1: allosterically enhances the human TRH receptor; actives 0.66% (n = 360,000); TRHR cells, fluo-8 calcium fluorescence, EC20 TRH enhancement; P34981; enhancement, % at 2 µM; in the data active = enhancement above about 30%; also: 0% is about no effect
#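 Enhancer read-out: after compound pinning and an initial kinetic agonist-mode read, an EC20 of TRH (10 nM final) was injected and fluo-8 calcium signal (Ex 480/Em 530) followed at 1 s/cycle for 100 cycles in TRHR-expressing cells.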
# D1 antagonist: antagonists of human D1 dopamine receptor. activity change, negative = inhibition, % at 10 µM. actives 3.2% (n = 360,000). HEK293 TREx D1 cells, calcium flux, dopamine EC80; hits give low values. P21728; in the data active = activity change below about -30%; also: % is scaled to controls: 0 for no effect and ±100 for the full control effect
#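 HEK293 T-REx cells expressing inducible, force-coupled D1 receptor; no-wash Ca dye, 30–90 min RT. Cmpd → 180 s read at 1 Hz → EC80 DA → 180 s read.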
# TRHR enhancer-2: human TRH receptor allosteric enhancement confirmation | shares compounds with TRHR enhancer-1 | TRH receptor cell assay, enhancer confirmation qHTS | activity change, negative = inhibition, % at 46.1 µM | 970 tested, under 10 active | AID 493076; active = well fitted curve in the direction sought with a large enough effect; inconclusive = small, poorly fitted or top-dose-only effect, or another doubt; inactive = no such curve, though single readings can be large; an effect the other way counts as inactive or inconclusive;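 also: compound effect scored on response to added TRH at EC20 of 10 nM; 0% is about no effect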
# TRHR agonist-2: confirmation of human TRH receptor agonists; shares compounds with TRHR enhancer-1; actives 8% (n = 970); TRHR-expressing cells, agonist activation read-out; Potency, µM (titrated, usually from 46.1 µM), without a hit: top-dose activation, most hits filed as activators; active = well fitted curve in the direction sought with a large enough effect; inconclusive = small, poorly fitted or top-dose-only effect, or another doubt; inactive = no such curve, though single readings can be large; an effect the other way counts as inactive or inconclusive; also: potency is read from the fitted curve at half-maximal effect; 0% is about no effect; nearly all actives have a fitted effect of over 75% in size
# The depositor's hits bear a star; ? = inconclusive; · = not tested or not shown. Compounds with a hit are over-represented: about 4.7% of the library has one in this group of screens. Rule as the data show it, unless noted: active = activation above about 30%; inactive = the rest.
SMILES,TRHR agonist-1,D1 PAM,D1 ag,TRHR enhancer-1,D1 antagonist,TRHR enhancer-2,TRHR agonist-2
Cc1cn2c(N)c(C=C3C=C(Cl)C(=O)C(Cl)=C3)c(=O)nc2s1,27,3,51*,-3,6,0,9.2µM*
O=C(CN1CCN(c2ccccc2F)CC1)c1ccc(O)cc1O,0,-6,3,94*,-8,-7,-1%
Cc1csc(NC(=O)CSc2nc(=O)[nH]c3c2CCCC3)n1,0,-3,6,66*,11,-7,1%
CCN(CC)CCN(C(=O)c1ccc2c(c1)CCCC2)c1nc2c(C)cccc2s1,38*,-1,4,1,22,-8,0%
O=C(N/N=C/c1c(O)n(Cc2ccccc2)c(=O)c2ccccc12)c1cccnc1,30*,4,47*,4,10,-1,21µM*
NC(=O)CC(NC(=O)Cc1ccc(Br)cc1)c1ccc(N2CCC(Br)CC2)c([N+](=O)[O-])c1 (stereo not given),0,-1,2,52*,15,-13,-1%
COc1ccc(Cl)cc1C(=O)Nc1ccc(CN2CCCCC2)cc1,2,-11,2,64*,-8,3,7%
O=C(Nc1ccc(S(=O)(=O)N2CCc3ccccc32)cc1)C(F)(F)F,2,-1,5,-3,6,·,·
O=c1c2sc3ccccc3c2n(Cc2ccccc2F)c(=O)n1CCc1ccccc1,2,-5,4,-10,-17,·,·
O=C(CNC(=O)C1CCCCC1)OC(C(=O)Nc1cc(C(F)(F)F)ccc1Cl)c1ccccc1 (stereo not given),-2,9,2,-1,21,·,·
CN(Cc1cnn(C)c1)Cc1nc(COc2ccccc2)no1,1,1,4,46*,-4,-2,0%
CC(=O)Nc1nc2n(n1)C(c1ccccc1)C=C(c1ccccc1)N2 (stereo not given),39*,-13,9,2,-8,-2,?
Cc1ccc(NC(=O)COC(=O)C2CC3C=CC2C3)cc1S(=O)(=O)N1CCCCC1 (stereo not given),-1,9,6,-5,-21,·,·
CC1CCN(Cc2c(C(=O)N/N=C/c3ccc(C(C)C)cc3)nnn2-c2nonc2N)CC1,1,14,0,52*,22,4,2%
CC1=NN(c2ccccc2)C(=O)/C1=C/c1cccs1,28,9,0,-10,0,-13,1%
COc1ccc(CN(CC(=O)NCC2CCCO2)C(=O)CCC(=O)Nc2nccs2)cc1 (stereo not given),2,2,0,-8,6,·,·
